Bioassay records deposited in PubChem BioAssay by National Center for Advancing Translational Sciences (NCATS).
TDP1 inh – qHTS Assay for Inhibitors of Tyrosyl-DNA Phosphodiesterase (TDP1); recombinant TDP1, AlphaScreen DNA substrate cleavage; Potency, µM (top dose mostly 130 µM), for inactives: at the top dose activity change, negative = inhibition, most hits filed as inhibitors; 350,000 compounds, 0.28% hits; also: nearly all actives have a fitted effect of over 40% in size
Target sequence (Q9NUW8 whole entry, looked up): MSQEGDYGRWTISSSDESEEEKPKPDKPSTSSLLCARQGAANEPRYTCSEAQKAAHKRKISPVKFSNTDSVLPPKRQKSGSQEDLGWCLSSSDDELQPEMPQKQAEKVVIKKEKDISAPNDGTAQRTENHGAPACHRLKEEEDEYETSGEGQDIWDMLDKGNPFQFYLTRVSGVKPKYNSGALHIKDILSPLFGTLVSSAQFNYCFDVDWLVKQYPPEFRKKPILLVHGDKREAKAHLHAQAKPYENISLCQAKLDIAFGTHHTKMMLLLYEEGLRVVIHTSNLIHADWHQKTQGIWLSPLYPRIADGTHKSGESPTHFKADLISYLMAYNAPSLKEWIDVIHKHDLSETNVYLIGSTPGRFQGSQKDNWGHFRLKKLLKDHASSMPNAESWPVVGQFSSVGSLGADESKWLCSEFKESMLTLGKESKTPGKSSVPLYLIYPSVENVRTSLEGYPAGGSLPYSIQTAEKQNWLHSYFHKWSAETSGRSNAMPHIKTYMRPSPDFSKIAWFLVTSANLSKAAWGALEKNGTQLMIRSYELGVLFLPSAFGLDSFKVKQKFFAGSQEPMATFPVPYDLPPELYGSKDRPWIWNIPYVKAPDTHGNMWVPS
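Recombinant human Tdp1 (E. coli-expressed, 1 nM final) preincubated with compounds 15 min at room temperature, then 5'-biotin/3'-phosphotyrosine-FITC DNA substrate (15 nM final) added for 5 min. AlphaScreen beads (10 ug/ml final) added 10 min; cleavage lowers signal.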
RORg inh – qHTS for inhibitors of ROR gamma transcriptional activity; Nuclear receptor ROR-gamma (Mus musculus), P51450; Drosophila S2 Gal4-RORgamma UAS-luciferase reporter, 20 h; Potency, µM (highest dose often 53.6 µM), for inactives: at the highest dose activity change, negative = inhibition, hits mostly inhibitors; 310,000 compounds, 5.4% hits; AID 2551, 2010; also: nearly all actives have a fitted effect of over 60% in size
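Stable Schneider cell line, Gal4 DNA-binding domain fused to ROR gamma, UAS-luciferase. Cmpd 1 hr RT → CuSO4 700 uM final → 20 hr RT → luciferase reagent 10 min → luminescence.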
TDP1 cell CPT – qHTS for Inhibitors of human tyrosyl-DNA phosphodiesterase 1 (TDP1): qHTS in cells in presence of CPT. chicken DT40 Tdp1-/-;hTDP1 cells + 20 nM CPT, ATP luminescence, 48 h. Potency, µM (highest dose often 46.2 µM), for the others: at the highest dose activity change, negative = growth inhibition, actives largely listed as inhibitors. 420,000 compounds, 12% hits; also: nearly all actives have a fitted effect of over 55% in size
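Chicken DT40 Tdp1-/- cells stably complemented with human TDP1 were seeded at 400 cells/well in medium containing 20 nM camptothecin, exposed to pin-transferred compounds, and grown at 37 °C for at least 48 hr. Viability was read as ATP luminescence.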
Gal4-VP16 FLuc – VP16 counterscreen qHTS for inhibitors of ROR gamma transcriptional activity. Potency, µM (titrated, usually from 53.6 µM), for the others: at the highest dose activity, negative = inhibition, actives largely listed as inhibitors. 310,000 compounds, 3.5% hits. AID 2546, 2010. Drosophila S2 Gal4-VP16 UAS-luciferase, luminescence, 20 h;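 also: Gal4-VP16 expression switched on by copper sulfate through the metallothionein promoter; nearly all actives have a fitted effect of over 50% in size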
TDP1 cell noCPT – qHTS for Inhibitors of human tyrosyl-DNA phosphodiesterase 1 (TDP1): qHTS in cells in absence of CPT; 420,000 compounds, 15% hits; DT40 Tdp1-/- hTDP1 cells, no CPT, ATP luminescence, 48 h; AID 686978, 2013; Potency, µM (titrated, usually from 46.2 µM), for the others: at the highest dose activity change, negative = growth inhibition, most hits filed as inhibitors; also: nearly all actives have a fitted effect of over 55% in size
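Compound effects on proliferation are scored in DT40 Tdp1-/-;hTDP1 cells in the absence of CPT. ATP levels (CellTiter-Glo luminescence) are recorded after a ≥48 hr, 37 °C incubation.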
* marks the source's active call; other numbers are inactive results; [ ] = dose if it differs, or a comment. Sampled rows, rich in hits. Any-hit rate of the full collection: about 19%. Calls follow the shape of the dose curve; as a rule, active = well fitted curve in the direction sought with a large enough effect; inconclusive = small, poorly fitted or top-dose-only effect, or another doubt; inactive = no such curve, though single readings can be large; an effect the other way counts as inactive or inconclusive. % is scaled to controls: 0 for no effect and ±100 for the full control effect; potency is read from the fitted curve at half-maximal effect.

Screening COc1ccc(S(=O)(=O)N2CCC(Cc3ccccc3)CC2)cc1C(N)=O returned TDP1 inh 1%, RORg inh inconclusive, TDP1 cell CPT -22%, Gal4-VP16 FLuc -1% and TDP1 cell noCPT inconclusive.
Screening CCOC(=O)C1=C(C)Nc2nnnn2C1c1c[nH]c2ccccc12 (centres undefined) returned TDP1 inh 9%, RORg inh 49% and Gal4-VP16 FLuc 22µM*.
Screening Cc1cccc(C)c1NC(=O)COC(=O)C1Cc2ccccc2CN1C(=O)c1ccccc1 (centres undefined) returned RORg inh 35%, TDP1 cell CPT -15%, Gal4-VP16 FLuc 2% and TDP1 cell noCPT inconclusive.
Cc1ccccc1Cn1c2ccccc2c2cnn(CC(=O)N3CCC(C)CC3)c(=O)c21 was read as TDP1 inh -3%, TDP1 cell CPT 21µM* and TDP1 cell noCPT 15µM*.
For Cc1ccc(NS(=O)(=O)c2cc(NC(=O)C(C)Oc3ccccc3)ccc2C)c(C)c1 (centres undefined) the results were TDP1 inh 0%, RORg inh 1%[10 µM], TDP1 cell CPT inconclusive, Gal4-VP16 FLuc -7% and TDP1 cell noCPT 23µM*.
Screening CN(C(=O)C1CCN(S(=O)(=O)c2cccs2)CC1)C1CCCCC1 returned TDP1 inh 0%, RORg inh 19%, TDP1 cell CPT -17%, Gal4-VP16 FLuc 6% and TDP1 cell noCPT -16%.
Screening C/C(=N\NC(=O)c1ccc(F)cc1)c1ccccn1 returned RORg inh 0.25µM*, TDP1 cell CPT 0.92µM*, Gal4-VP16 FLuc 0.4µM* and TDP1 cell noCPT 1µM*.
`CCCn1c(C2CC(=O)N(c3ccc(C)cc3)C2)nc2ccccc21` (centres undefined) gave TDP1 inh 0%, RORg inh 1%, TDP1 cell CPT -20%, Gal4-VP16 FLuc 0% and TDP1 cell noCPT 0%.
`Cc1ccccc1NC(=O)Cn1c(=O)n(Cc2ccc3c(c2)OCO3)c(=O)c2ccc(C(=O)NC3CCCCC3)cc21` gave TDP1 inh -7%, TDP1 cell CPT 5.8µM* and TDP1 cell noCPT 7.3µM*.
For CCCCNC(=S)NC1CCCC1 the results were TDP1 inh 2%, RORg inh 10µM*, TDP1 cell CPT -19%, Gal4-VP16 FLuc 18µM* and TDP1 cell noCPT -28%.
Screening COc1ccc2c(c1)C(=O)[C@@H](OC(=O)N[C@H]1CCCc3ccccc31)[C@H](c1ccc(OC)c(Br)c1)O2 returned TDP1 inh 2%, RORg inh 12% and Gal4-VP16 FLuc -3%.
For Cc1oc(/C=N/NC(=O)CC2(C)OCCO2)cc1Br the results were TDP1 inh -3%, RORg inh 2%, TDP1 cell CPT 29%, Gal4-VP16 FLuc 3% and TDP1 cell noCPT 1%.
CC(NS(=O)(=O)OCC(Cl)(Cl)Cl)c1ccc(C(C)(C)C)cc1 (centres undefined) was read as RORg inh inconclusive, TDP1 cell CPT 16µM*, Gal4-VP16 FLuc inconclusive and TDP1 cell noCPT inconclusive.
Screening COc1cccc(-c2nc(CS(=O)CC(=O)NCCc3ccccc3)c(C)o2)c1 (centres undefined) returned TDP1 inh 5%, RORg inh 16%, TDP1 cell CPT inconclusive, Gal4-VP16 FLuc 19% and TDP1 cell noCPT inconclusive.
For O=C(CC(SCCO)c1ccc2c(c1)OCO2)c1cccs1 (centres undefined) the results were TDP1 inh -1%, RORg inh inconclusive, TDP1 cell CPT 12µM*, Gal4-VP16 FLuc 6% and TDP1 cell noCPT 12µM*.
`CCC(C)[C@H](N)c1nnc(SCc2ccc(Cl)c(Cl)c2)o1` (some centres undefined) gave TDP1 inh 3%.
COc1ccccc1CCn1c(=O)c(-c2ccc(Cl)cc2)nc2cncnc21 was read as RORg inh -24%, TDP1 cell CPT inconclusive, Gal4-VP16 FLuc -4% and TDP1 cell noCPT inconclusive.
Screening CN(C)CCCNC(=O)C(=O)Nc1ccc2c(c1)N(S(=O)(=O)c1cccs1)CCC2 returned TDP1 inh 0%, TDP1 cell CPT inconclusive and TDP1 cell noCPT inconclusive.
`O=C(NCCc1ccccc1)c1ccc(Cn2c(SCc3cccc(F)c3)nc3cccnc32)cc1` gave TDP1 cell CPT 7.3µM* and TDP1 cell noCPT 15µM*.
Screening O=C(O)CCC(=O)Nc1ccc(Cc2ccc(NC(=O)CCC(=O)O)c(O)c2)cc1O returned RORg inh -4%, TDP1 cell CPT -10%, Gal4-VP16 FLuc 0% and TDP1 cell noCPT -21%.
For CCC(CC)C(=O)Nc1cc([N+](=O)[O-])ccc1Cl the results were TDP1 inh 2%, RORg inh -11%, TDP1 cell CPT 3%, Gal4-VP16 FLuc -1% and TDP1 cell noCPT -5%.
`O=C(CSc1nc(-c2ccccc2)nc2c1Cc1ccccc1O2)N1CCCCC1` gave TDP1 inh 1%, TDP1 cell CPT 10µM* and TDP1 cell noCPT 12µM*.
For O=C(c1ccccc1)c1sc(N2CCCCCC2)nc1-c1ccccc1 the results were TDP1 inh inconclusive, RORg inh -3%, TDP1 cell CPT inconclusive, Gal4-VP16 FLuc -8% and TDP1 cell noCPT 15µM*.
For COC(CNC(=S)Nc1ccc([N+](=O)[O-])cc1)OC the results were TDP1 inh 0%, RORg inh -15%, TDP1 cell CPT 1%, Gal4-VP16 FLuc 16% and TDP1 cell noCPT 4%.
`O=C(Nc1cccc(-c2cn3c(n2)SCC3)c1)c1ccc(Br)o1` gave TDP1 inh 5%, RORg inh inconclusive, TDP1 cell CPT inconclusive, Gal4-VP16 FLuc 7% and TDP1 cell noCPT -18%.
`Cc1ccc(-n2c(SCC(=O)Nc3ccc(N4CCOCC4)cc3)nc3ccccc3c2=O)cc1` gave TDP1 inh 0%, RORg inh inconclusive, TDP1 cell CPT -26%, Gal4-VP16 FLuc -1% and TDP1 cell noCPT inconclusive.
`CC(C)Oc1cc(O)c2c(=O)c(-c3ccc(O)cc3)coc2c1` gave TDP1 inh 0%, RORg inh -11%, TDP1 cell CPT -6%, Gal4-VP16 FLuc inconclusive and TDP1 cell noCPT -27%.
`CCCCCn1c(=O)[nH]c2cc(C(=O)NCCN(CC)CC)ccc2c1=O` gave TDP1 inh 5%, RORg inh 13%, TDP1 cell CPT 9.2µM*, Gal4-VP16 FLuc -6% and TDP1 cell noCPT 21µM*.
For CN(C)C(CNC(=O)c1cc(S(=O)(=O)N(C)c2ccccc2)ccc1Cl)c1cccs1 (centres undefined) the results were TDP1 inh 4%, RORg inh inconclusive, TDP1 cell CPT 5.8µM*, Gal4-VP16 FLuc 1% and TDP1 cell noCPT 6.5µM*.
`CN1CCC(N(C)C(=S)NC(=O)c2cc(-c3cccc(Br)c3)nc3ccccc23)CC1` gave TDP1 inh 0%, RORg inh 0.25µM*, TDP1 cell CPT inconclusive, Gal4-VP16 FLuc 0.89µM* and TDP1 cell noCPT 18µM*.
